Laboratory results: article PMC7826789 (International Journal of Molecular Sciences, 2021)

test system: AURKC; conditions: Compound Concentration (nM):1000
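Note: KINOMEscan scanMAX binding as percent activity remaining versus control; lower means stronger binding.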

Compound	Percent Control
Cl.O=C(Nc1ccc(Oc2ccc3[nH]c(NC(=O)c4ccco4)nc3c2)cc1)Nc1cc(C(F)(F)F)ccc1F [GW683134A]	56%
O=C(Nc1n[nH]c2nc(-c3ccc(O)cc3)c(Br)cc12)C1CC1 [SB-725317]	59%
COc1cc2ncnc(Nc3ccc4c(cnn4Cc4ccccc4)c3)c2cc1OC.Cl [GW282449A]	87%
CN(C)CCNC(=O)Nc1ccc(N(C)c2ccnc(Nc3ccc(CS(C)(=O)=O)cc3)n2)cc1.Cl [GW830900A]	4.5%
CC1=C(C(=O)Nc2ccc3[nH]ncc3c2)C(c2ccc(Cl)c(Cl)c2)CC(=O)N1 (stereo not shown) [GSK299115A]	56%
COc1ccc(COc2ccc(Cc3cnc(N)nc3N)cc2OC)cc1 [GW632580X]	100%
CCS(=O)(=O)c1ccc(OC)c(Nc2ncc(-c3cccc(F)c3)o2)c1 [GW621970X]	100%
COc1cc(/C=N/Nc2ncnc3[nH]ncc23)ccc1O [GW578748X]	58%
C/C(Nc1ccc(S(N)(=O)=O)cc1)=C1/C(=O)Nc2ccccc21 [GW335962X]	71%
CN1CCN(C(=O)c2ccc(NC(=O)Nc3ccc(N(C)c4ccnc(Nc5ccc(CS(C)(=O)=O)cc5)n4)cc3)cc2)CC1.Cl [GW830263A]	0.2%
CC1=C(C(=O)Nc2ccc3[nH]ncc3c2)C(c2ccc3ccccc3c2)CC(=O)N1 (stereo not shown) [GSK270822A]	62%
COc1ccc2cc(-c3c(-c4ccncc4)nc(-c4ccc(S(C)(=O)=O)cc4C)n3C)ccc2c1 [SB-633825]	85%
COc1ccccc1-c1cc(/C=C2\C(=O)Nc3ncc(Br)cc32)cc(Br)c1O [GW442130X]	80%
NS(=O)(=O)c1ccc(N/N=C2\C(=O)Nc3ccc(C(=O)NCc4ccncc4)cc32)cc1 [GW300657X]	76%
Cl.O=C(O[C@H]1CN[C@H](C#Cc2cc3ncnc(Nc4ccc5c(cnn5Cc5ccccc5)c4)c3s2)C1)N1CCOCC1 [GSK200398A]	100%
Cl.O=S1CCN(Cc2ccc(-c3ccc4ncnc(Nc5ccc(OCc6ccccc6)c(F)c5)c4c3)o2)CC1 [GW576924A]	100%
Cl.c1ccc(Cc2nc3ccc(Nc4ncnc5ccccc45)cc3[nH]2)cc1 [GR269666A]	100%
COc1cccc(-c2c[nH]c3c(N/N=C/c4ccncc4)ncnc23)c1 [GW814408X]	48%
Cl.O=C(Nc1ccc(Oc2ccc3[nH]c(NC(=O)c4ccccc4)nc3c2)cc1)Nc1cc(C(F)(F)F)ccc1F [GW709042A]	37%
CCn1c(-c2nonc2N)nc2c(C#CC(C)(C)O)nc(OCCNC)cc21.Cl [GSK949675]	100%

Compound	Percent Control
CN(C)c1cc2c(Nc3ccc4c(cnn4Cc4ccccc4)c3)ncnc2cn1 [GW282974X]	92%
C[C@@H](Oc1cc(-n2cnc3ccc(OC4CCN(C)CC4)cc32)sc1C(N)=O)c1ccccc1Cl [GSK579289A]	65%
CCc1ccc(Oc2nccc(-c3c(-c4ccc(F)cc4)ncn3C3CCNCC3)n2)cc1 [SB-242719]	98%
NS(=O)(=O)c1ccc(N/N=C2\C(=O)Nc3ccc(-c4cnco4)cc32)cc1 [GW276655]	65%
COc1cc(C)c(N(C)C(=O)CN(C)C)cc1Nc1nc(Nc2cccc(F)c2C(N)=O)c2cc[nH]c2n1 [GSK2219385]	90%
COc1ccc2[nH]c3c4[nH]c5ccc(OC)cc5c4c4c(c3c2c1)C(=O)NC4=O [GW296115X]	17%
COc1cc(C=NNc2ncnc3c2cnn3-c2ccccc2)ccc1O [GW513184X]	59%
NS(=O)(=O)c1ccc(N/N=C2\C(=O)Nc3ccc(Cl)cc32)cc1 [GW280670X]	100%
COc1cc(N2CCN(C(C)C)CC2)ccc1Nc1nc(Nc2ccc(F)cc2C(=O)NC[C@@H](O)CO)c2cc[nH]c2n1 [GSK1392956A]	90%
Cc1cc(O)cc(C)c1/C=C/c1cncc(C(N)=O)c1 [GW435821X]	100%
COC(=O)Nc1nc2ccc(Oc3ccc(NC(=O)Nc4cc(C(F)(F)F)ccc4F)cc3)cc2s1.Cl [GW693917A]	50%
CC(C)COC(=O)c1ccc2c(c1)/C(=C/Nc1ccc(S(N)(=O)=O)cc1)C(=O)N2 [GW416981X]	35%
CCS(=O)(=O)c1ccc(OC)c(Nc2ncc(-c3cccc(OC)c3)o2)c1 [GW580509X]	100%
COc1cccc(-n2ncc3c(N/N=C/c4ccncc4)ncnc32)c1 [GW784752X]	94%
COc1ccc2c(-c3ccnc(Nc4cccc(OC(F)(F)F)c4)n3)cnn2n1 [GW810372X]	57%
O=C1Nc2ccc(C(=O)c3ccco3)cc2C1=Cc1cc(Cl)c(O)c(Cl)c1 [GW406108X]	58%
NS(=O)(=O)c1ccc(Nc2ncc(-c3ccccc3)o2)cc1 [GW572399X]	100%
COc1cc2ncn(-c3cc(O[C@H](C)c4ccccc4Cl)c(C(N)=O)s3)c2cc1OC [GSK237701A]	74%
Nc1ncnc2occ(-c3ccc(NC(=O)Nc4cc(C(F)(F)F)ccc4F)cc3)c12 [GW770249X]	35%
NS(=O)(=O)c1ccc(N/N=C2\C(=O)Nc3ccc(C(=O)NCCc4c[nH]cn4)cc32)cc1 [GW300660X]	99%
